# S1P3 antag: antagonists of human S1P3 receptor | AID 485 | Q99500 | inhibition, % at 4.98 µM | 0.27% of 170,000 active | CHO S1P3 NFAT-BLA reporter, FRET fluorescence, antagonist mode;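 active = inhibition above the plate cutoff, the mean inhibition of test wells on that plate plus 3 SD, cut at about 28% in these data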;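 note: cells challenged with S1P at its EC80 of 0.8 µM; blue over green emission ratio from cleaved BLA substrate after 4 h stimulation; 0% = S1P-stimulated wells and 100% = unstimulated DMSO-only wells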
# Target sequence (Q99500 whole entry, looked up): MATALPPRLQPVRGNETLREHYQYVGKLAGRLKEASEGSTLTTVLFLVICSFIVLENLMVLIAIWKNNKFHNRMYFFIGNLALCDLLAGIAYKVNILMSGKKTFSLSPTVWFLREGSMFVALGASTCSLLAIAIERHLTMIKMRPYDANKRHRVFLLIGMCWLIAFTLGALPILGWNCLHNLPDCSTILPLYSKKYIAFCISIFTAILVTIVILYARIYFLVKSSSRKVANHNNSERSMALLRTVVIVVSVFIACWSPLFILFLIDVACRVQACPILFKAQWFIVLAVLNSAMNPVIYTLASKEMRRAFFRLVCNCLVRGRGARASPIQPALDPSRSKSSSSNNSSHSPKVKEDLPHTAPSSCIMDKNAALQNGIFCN
# ROMK mod: human ROMK K+ channel modulation, primary screen. P48048. Tet-inducible ROMK, thallium flux fluorescence; actives lie on both sides. B-score at 10 µM. 2% of 130,000 active. AID 1918;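 active = signal ratio slope over the read window, or its plate-corrected B-score, at least 3 SD from the plate mean, either direction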;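 note: B-score of the F/F0 ratio slope over 7 to 12 s after thallium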
# RAM network inh: yeast RAM network inhibition. S. cerevisiae dse1pr::URA3 reporter, 5-FOA growth OD615, 2 d; analog-sensitive cbk1-as2 kinase mutant strain. inhibition, % at 50 µM. 1.8% of 190,000 active. AID 868;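 active = inhibition above a set limit, 3 SD over mean compound inhibition, cut at about 8.4% in these data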;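 note: 0% = DMSO-only wells with no growth and 100% = 10 µM 1-NA-PP1 full growth; inhibition rescues growth on 5-FOA so higher OD means more RAM inhibition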
# S1P4 antag: antagonists of human S1P4 receptor. S1P4-expressing cells, antagonist mode, reporter read-out. inhibition, % at 4.98 µM. 0.26% of 220,000 active; in the data active = inhibition above about 29%;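 note: 0% = wells stimulated with agonist and 100% = vehicle wells without agonist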
# Target sequence (O95977 whole entry, looked up): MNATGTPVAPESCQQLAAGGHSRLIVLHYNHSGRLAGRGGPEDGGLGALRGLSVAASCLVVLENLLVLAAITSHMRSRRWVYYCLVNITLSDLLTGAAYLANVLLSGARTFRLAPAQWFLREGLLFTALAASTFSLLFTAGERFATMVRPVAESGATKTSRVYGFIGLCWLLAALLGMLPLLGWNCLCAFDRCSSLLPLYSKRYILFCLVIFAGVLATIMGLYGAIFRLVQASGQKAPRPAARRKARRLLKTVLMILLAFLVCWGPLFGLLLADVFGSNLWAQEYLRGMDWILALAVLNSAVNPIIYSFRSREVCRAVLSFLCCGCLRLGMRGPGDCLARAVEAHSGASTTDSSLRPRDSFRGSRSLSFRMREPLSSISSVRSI
# S1P4 agonist: agonists of human S1P4 receptor; O95977; S1P4-expressing cell line, agonist reporter assay; activation, % at 4.98 µM; 0.35% of 220,000 active; AID 1509; in the data active = activation above about 11%;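 note: 0% = DMSO vehicle and 100% = reference agonist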
# Cl transport mod: KCC2 (human) Cl- transport modulation; Q9H2X9; KCC2 cells, thallium flux FluoZin-2 fluorescence; B-score of Tl+ flux slope (higher = more flux/activation; lower = inhibition) at 10 µM; 2.2% of 190,000 active;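 active = thallium flux slope and its plate-corrected score both differing from the plate sample mean at a set confidence after two filtering rounds, in either direction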;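 note: slope of fluorescence scaled to starting intensity during 10 to 20 s after thallium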
# KCC2 secondary: KCC2 (human) modulation, secondary assay. shares compounds with Cl transport mod. HEK293-KCC2, thallium flux, FluoZin2 fluorescence; stronger effect = higher value. normalised thallium flux (F/F0 slope) at 10 µM. 15% of 3,700 active;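 active = thallium flux slope above the same plate's solvent-only control mean plus 3 SD; inconclusive = the two replicate wells disagree; inactive = no significant difference from solvent-only control wells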
# KCC2 bumet counter: bumetanide-insensitive thallium flux in KCC2 cells with ouabain, counter-screen | shares compounds with Cl transport mod | HEK293-KCC2 + bumetanide/ouabain, thallium flux FluoZin2; stronger effect = higher value | normalized thallium flux at 10 µM | 49% of 3,700 active;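 active = thallium entry rate above the same plate's blocked-transporter control wells by more than 3 SD; inconclusive = the two repeat wells disagree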;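 note: raw slope of fluorescence over initial fluorescence between 10 and 20 s after thallium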
# KCC2 sec2: confirmation of human KCC2 transport modulators. normalized thallium flux at 10 µM. 23% of 3,700 active. shares compounds with Cl transport mod. HEK293-KCC2, thallium flux FluoZin2 fluorescence; actives lie on both sides; F/F0 rise rate, 10–20 s post-thallium;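 active = thallium flux slope more than 3 SD above or below the plate's solvent-only control mean, mostly below; inconclusive = the two repeat wells disagreed; inactive = no significant shift from solvent-only controls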;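 note: raw slope with 0.1% DMSO as baseline and bumetanide as block control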
# HEK293 Tl flux: counter-screen for KCC2 modulators: effect in parental HEK293 cells | shares compounds with Cl transport mod | thallium flux FluoZin2, ouabain; baseline-ratio fluorescence slope, 10–20 s after thallium | thallium flux rate (normalised fluorescence) at 10 µM | 46% of 3,700 active | AID 1716;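 active = thallium flux rate significantly above the same plate's solvent-only control wells, beyond their mean plus 3 SD; inconclusive = the two replicate wells gave conflicting results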
# KCC2 retest ouab: modulates human KCC2 on retest with ouabain; shares compounds with Cl transport mod; HEK293-KCC2, thallium flux FluoZin2 fluorescence; bidirectional: low = inhibitor, high = activator; raw Tl+ flux slope (below DMSO = inhibition, above = activation) at 10 µM; 48% of 3,700 active; AID 1717;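 active = thallium flux slope beyond 3 SD from same-plate DMSO control mean in most replicates, usually higher, sometimes lower; inconclusive = repeat tests gave conflicting results; inactive = no significant difference from controls in most replicates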;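 note: slope of initial-normalized fluorescence between seconds 10 and 20 after thallium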
# HEK counter2: counter-screen for KCC2 modulators: effect in parental HEK293 cells; thallium flux slope at 10 µM; 33% of 3,700 active; AID 1718; thallium flux FluoZin-2 fluorescence slope; shares compounds with Cl transport mod;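 active = thallium flux slope above the same plate's solvent-control mean plus 3 SD in both duplicate wells; inconclusive = duplicate wells that disagreed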;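 note: run without ouabain in cells lacking the KCC2 cotransporter; slope of fluorescence scaled to its starting value between 10 and 20 s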
# The depositor's hits bear a star; ? = inconclusive; . = no result given. Compounds with a hit are over-represented: about 5.1% of the library has one in this group of screens.
SMILES,S1P3 antag,ROMK mod,RAM network inh,S1P4 antag,S1P4 agonist,Cl transport mod,KCC2 secondary,KCC2 bumet counter,KCC2 sec2,HEK293 Tl flux,KCC2 retest ouab,HEK counter2
C/C(=N\NC(=O)COc1ccc(C(C)(C)C)cc1)c1cc2ccccc2o1,-6.1,0.089,3.0,-11.7,0.7,0.769,.,.,.,.,.,.
Cc1cccc(-c2noc(CCCC(=O)Nc3cccnc3)n2)c1,-16.8,.,0.7,-6.4,0.3,-5.11*,0.00694,0.00455,0.0314,0.00825,0.0188,0.0112
CC(C)n1nnnc1-c1cc(Cl)cc(Cl)c1,.,0.0766,0.0,0.2,1.4,3.39*,0.0169,0.00527,0.03,0.00745,0.0167,0.0102
CCOC(=O)c1c(NC(=O)C2c3ccccc3Oc3ccccc32)sc(C(=O)N(CC)CC)c1C,.,1.23,5.8,5.0,-0.4,-0.596,.,.,.,.,.,.
CCC(=O)N1CCN(c2ccccc2NC(=O)c2ccc(-c3cccc([N+](=O)[O-])c3)o2)CC1,-2.1,.,2.8,-10.9,-1.3,-0.0948,.,.,.,.,.,.
O=C(NCc1ccccn1)c1cc(S(=O)(=O)N2CCN(c3ccccc3)CC2)ccc1Cl,-0.6,-1.06,1.1,-4.3,0.5,.,0.00671,0.00422,0.0256*,0.00763,?,0.0108
CCOc1ccc(/C=C2\SC(=S)N(NS(=O)(=O)c3ccccc3)C2=O)cc1OC,-16.9,.,.,-17.7,-1.4,6.99*,?,0.028*,0.0335,0.0137*,?,0.0178*
O=C(Cc1ccc(Cl)cc1)Nc1ccc(SC(F)F)cc1,8.5,-0.0881,3.9,-2.5,0.5,0.0985,.,.,.,.,.,.
O=C(Cn1nnc(-c2ccccc2-n2cnnn2)n1)NCc1ccccc1,20.4,.,1.6,-5.7,3.3,-3.98*,0.00823,0.00458,?,0.00805,0.0186,0.0115
O=c1c2ccc(Cl)cc2[nH]c(=S)n1CCCN1CCOCC1,-25.3,-0.0294,2.0,-10.2,-0.2,6.46*,?,0.0363*,0.0328,0.0146*,0.0344*,0.0112*
CC(C)(C)Nc1nc(Cl)nc(NC(C)(C)C)n1,11.4,.,2.4,-15.5,0.1,0.657,.,.,.,.,.,.
O=C(Cn1cnc2ccccc21)N/N=C/c1cccc([N+](=O)[O-])c1,6.6,-0.208,-0.1,2.6,-1.4,-0.345,.,.,.,.,.,.
S=C(NCCCc1ccccc1)Nc1ccc(Cl)cc1,-5.5,-1.27,0.8,1.6,1.2,-3.74*,0.00713,0.0055,0.029,0.00732,0.0316*,0.00994
CCC(C)C(NC(=O)/C(=C\c1ccccc1)NC(=O)c1ccc(OC)cc1)C(=O)O (stereo unspecified),-14.1,0.0465,-0.7,-2.6,-1.0,0.14,.,.,.,.,.,.
Cc1c(N(C(=O)c2ccccn2)C2(C(=O)NC3CCCC3)CCCCC2)c(=O)n(-c2ccccc2)n1C,-13.6,-1.5,0.9,-12.5,-0.7,-0.687,.,.,.,.,.,.
Cc1ccc(C(=O)NNC(=O)CSc2nnc3c(n2)[nH]c2ccc(C)cc23)cc1,.,-0.349,2.2,4.3,3.8,5.39*,0.00647,0.00432,0.0315,0.00727,0.0185,0.0106
CC(C)c1ccc(/C=N/Nc2cc(N3CCOCC3)nc(N3CCOCC3)n2)cc1,-33.8,-0.241,0.1,-21.3,1.5,-1.6,.,.,.,.,.,.
NNC(=O)c1cccc(O)c1,-1.1,0.676,1.4,2.4,0.1,0.841,.,.,.,.,.,.
Cc1ccc(-c2n[nH]c(=S)n2/N=C/C=C\c2ccccc2[N+](=O)[O-])cc1,.,.,1.9,-8.2,2.6,7.65*,0.0075,0.00915*,0.0331,0.0108*,?,0.0142*
COc1ccc(C(C)C)cc1S(=O)(=O)n1ccnc1C,-3.1,-0.952,0.4,-18.0,-1.1,-0.48,.,.,.,.,.,.
CC(=O)NN1C(=O)/C(=C/c2ccc(Br)o2)SC1=S,.,.,1.5,5.2,0.3,-1.16,.,.,.,.,.,.
CCOc1ccc(CC(=O)NNC(=S)NC)cc1Br,-1.9,.,.,-13.2,0.5,.,.,.,.,.,.,.
O=C(/C=C/c1ccccc1)NC(=S)Nc1ncccn1,-4.3,.,.,-8.4,-0.4,-1.36,.,.,.,.,.,.
CCOCCCn1c(=NC(=O)c2ccco2)c(C(=O)OCC)cc2c(=O)n3cccc(C)c3nc21,-18.2,-0.376,.,3.0,0.8,0,.,.,.,.,.,.
Cc1ccc(NC(=O)c2cc(-c3cccs3)on2)cc1,.,0.874,2.6,0.8,3.1,.,.,.,.,.,.,.
SMILES,S1P3 antag,ROMK mod,RAM network inh,S1P4 antag,S1P4 agonist,Cl transport mod,KCC2 secondary,KCC2 bumet counter,KCC2 sec2,HEK293 Tl flux,KCC2 retest ouab,HEK counter2
COc1ccc(-c2cc(C(=O)OCC(=O)c3c(N)n(C)c(=O)n(C)c3=O)c3ccccc3n2)cc1,-5.7,0.0896,5.6,7.3,-0.8,-4.77*,0.00869,0.00584,0.0294,0.00707,0.0209,?
CCOC(=O)c1csc(Nc2nc3ccc(F)cc3s2)n1,-41.4,.,3.5,-8.2,-0.8,27.4*,0.0204*,0.0789*,0.0335,0.0556*,0.057*,0.0183*
CN1CCN(c2ccc(CNS(=O)(=O)c3ccc(Cl)cc3)cc2)CC1,3.3,.,.,-8.8,2.6,0.145,.,.,.,.,.,.
CCn1c(-c2ccccc2)c[nH]c1=S,.,.,0.3,-10.4,-0.1,0.0626,.,.,.,.,.,.
C/C(=N\NC(=S)Nc1cc(S(=O)(=O)N2CCOCC2)ccc1Cl)c1ccccc1F,1.1,-0.245,3.6,-18.0,0.0,6.94*,?,0.0249*,0.0302,0.0154*,0.0437*,0.01
O=C(O)c1ccccc1-c1nc(-c2ccccc2)c(-c2ccccc2)[nH]1,-19.7,-0.0676,3.9,-13.4,0.9,-1.89,.,.,.,.,.,.
N#Cc1c(-c2c(Cl)cccc2Cl)noc1/C=C/Nc1ccc(C(=O)O)cc1,-8.3,-1.4,8.6*,-4.8,0.0,-5.77*,0.00656,0.00451,0.0248*,?,0.0129*,0.00975
COc1ccc(C)cc1S(=O)(=O)Nc1cc(Cl)ccc1Cl,.,-2.35,2.6,-7.4,1.0,8.97*,0.0169,0.0131*,0.0309,0.012*,0.0195,0.0133*
Cc1nc(NC(=O)c2ccco2)sc1C(=O)Nc1ccc(Br)cc1,-14.7,.,4.8,-18.2,1.1,-5.26*,0.00645,0.00464,?,0.00735,0.0173,0.0112

# From PubChem
